Measured values: ChEMBL document CHEMBL3988442, “University of Dundee, Small-Polar-MMV Screening Library” (2021)

target: T1, Tyrosyl-tRNA synthetase, putative (Trypanosoma cruzi (strain CL Brener)) (UniProt Q4DSP6); test: Trypanosoma cruzi tyrosyl tRNA synthetase (TcYRS) SOP; format: functional; set-up: scale not given: direction of the effect not stated beside the values; conditions: 30 µM
T1 sequence (whole entry): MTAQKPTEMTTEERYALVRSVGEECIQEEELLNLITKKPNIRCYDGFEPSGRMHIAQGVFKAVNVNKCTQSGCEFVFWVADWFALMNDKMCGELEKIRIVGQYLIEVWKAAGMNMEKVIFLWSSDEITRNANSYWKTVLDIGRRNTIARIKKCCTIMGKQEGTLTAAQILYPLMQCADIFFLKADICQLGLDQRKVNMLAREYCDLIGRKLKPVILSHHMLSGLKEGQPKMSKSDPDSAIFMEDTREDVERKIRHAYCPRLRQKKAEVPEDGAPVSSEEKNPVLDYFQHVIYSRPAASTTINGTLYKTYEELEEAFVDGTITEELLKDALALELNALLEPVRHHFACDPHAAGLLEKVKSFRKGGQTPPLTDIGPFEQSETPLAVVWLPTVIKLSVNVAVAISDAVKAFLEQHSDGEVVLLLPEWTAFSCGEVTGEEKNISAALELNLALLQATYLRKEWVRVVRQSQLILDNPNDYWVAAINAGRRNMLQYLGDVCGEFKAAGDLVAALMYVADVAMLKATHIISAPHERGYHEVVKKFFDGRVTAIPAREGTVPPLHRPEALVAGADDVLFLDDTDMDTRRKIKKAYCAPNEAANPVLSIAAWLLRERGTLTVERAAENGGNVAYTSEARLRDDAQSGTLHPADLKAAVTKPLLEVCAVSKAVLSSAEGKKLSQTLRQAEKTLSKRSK

SMILES	Percent Effect
COCc1ncn2c1CN(C(=O)C1CC=CC1)CC2	11.1%
c1ccc(Cn2ccnc2CN2CCOC(Cn3cccn3)C2)cc1 (stereo not drawn)	17.7%
CC(C)c1csc(C2CCCN(C(=O)c3ccc(=O)n(C)n3)C2)n1 (stereo not drawn)	11.1%
Cc1csc(C2CCCCN2C(=O)CN(C)C2CC2)n1 (stereo not drawn)	5.06%
CC(C)NC(=O)N1CCN(CC2CC2)CC2(CC(=O)N(C)C2)C1 (stereo not drawn)	-6.1%
Cc1ccc(C(=O)N2CC[C@@H]3[C@H]2CCC(=O)N3c2ccccc2)o1	11.5%
Cn1cc(CN2CCCN(C(=O)c3ccc4c(c3)COC4)CC2)cn1	11.1%
O=C(c1cncc(N2CCC3(CCNCC3)CC2)n1)N1CCCC1	21%
Cn1ncc2c(=O)[nH]c(CN3CCC(Cc4ccccc4)CC3)nc21	25.9%
O=C(NCc1cnc2n1CCN(Cc1ccsc1)CC2)C1CCC1	13.6%
CC(=O)c1cn(CCC(=O)N[C@H](C(=O)O)C(C)C)c2ccccc12	15.4%
Cc1nn(C)c(C)c1C1CCCN1C(=O)CCCn1cccn1 (stereo not drawn)	-6.17%
COc1nc2c(cc1C(=O)N1C[C@H](N)C[C@H]1C(=O)NC(C)C)CCC2	15.4%
OC1CCN(Cc2c(C3CCCNC3)[nH]c3ncccc23)CC1 (stereo not drawn)	9.09%
CCN1CC2(CC1=O)CN(Cc1ccco1)CCN(C(=O)N(C)C)C2 (stereo not drawn)	11.1%
Cc1ccc(C(CNCc2ccncc2)N2CCOCC2)s1 (stereo not drawn)	-1.22%
CCOc1ncccc1C(=O)N1CCCCC1c1nccs1 (stereo not drawn)	11.1%
Cn1cc(CN2CC[C@@H]3[C@@H](CCC(=O)N3CCc3c[nH]cn3)C2)cn1	6.17%
O=C(c1cscn1)N1CCC[C@]2(C[C@H](OCC3CC3)CO2)C1	1.28%

target: Chromo domain-containing protein 1 (Saccharomyces cerevisiae (strain ATCC 204508 / S288c) (Baker's yeast)) (UniProt P32657); test: ScCHD-1 Enzyme Inhibition Assay; format: functional; set-up: scale not given: in the data most compounds retested in dose-response had high values; conditions: 30 µM
Sequence (P32657 whole entry, the tested form may be a part): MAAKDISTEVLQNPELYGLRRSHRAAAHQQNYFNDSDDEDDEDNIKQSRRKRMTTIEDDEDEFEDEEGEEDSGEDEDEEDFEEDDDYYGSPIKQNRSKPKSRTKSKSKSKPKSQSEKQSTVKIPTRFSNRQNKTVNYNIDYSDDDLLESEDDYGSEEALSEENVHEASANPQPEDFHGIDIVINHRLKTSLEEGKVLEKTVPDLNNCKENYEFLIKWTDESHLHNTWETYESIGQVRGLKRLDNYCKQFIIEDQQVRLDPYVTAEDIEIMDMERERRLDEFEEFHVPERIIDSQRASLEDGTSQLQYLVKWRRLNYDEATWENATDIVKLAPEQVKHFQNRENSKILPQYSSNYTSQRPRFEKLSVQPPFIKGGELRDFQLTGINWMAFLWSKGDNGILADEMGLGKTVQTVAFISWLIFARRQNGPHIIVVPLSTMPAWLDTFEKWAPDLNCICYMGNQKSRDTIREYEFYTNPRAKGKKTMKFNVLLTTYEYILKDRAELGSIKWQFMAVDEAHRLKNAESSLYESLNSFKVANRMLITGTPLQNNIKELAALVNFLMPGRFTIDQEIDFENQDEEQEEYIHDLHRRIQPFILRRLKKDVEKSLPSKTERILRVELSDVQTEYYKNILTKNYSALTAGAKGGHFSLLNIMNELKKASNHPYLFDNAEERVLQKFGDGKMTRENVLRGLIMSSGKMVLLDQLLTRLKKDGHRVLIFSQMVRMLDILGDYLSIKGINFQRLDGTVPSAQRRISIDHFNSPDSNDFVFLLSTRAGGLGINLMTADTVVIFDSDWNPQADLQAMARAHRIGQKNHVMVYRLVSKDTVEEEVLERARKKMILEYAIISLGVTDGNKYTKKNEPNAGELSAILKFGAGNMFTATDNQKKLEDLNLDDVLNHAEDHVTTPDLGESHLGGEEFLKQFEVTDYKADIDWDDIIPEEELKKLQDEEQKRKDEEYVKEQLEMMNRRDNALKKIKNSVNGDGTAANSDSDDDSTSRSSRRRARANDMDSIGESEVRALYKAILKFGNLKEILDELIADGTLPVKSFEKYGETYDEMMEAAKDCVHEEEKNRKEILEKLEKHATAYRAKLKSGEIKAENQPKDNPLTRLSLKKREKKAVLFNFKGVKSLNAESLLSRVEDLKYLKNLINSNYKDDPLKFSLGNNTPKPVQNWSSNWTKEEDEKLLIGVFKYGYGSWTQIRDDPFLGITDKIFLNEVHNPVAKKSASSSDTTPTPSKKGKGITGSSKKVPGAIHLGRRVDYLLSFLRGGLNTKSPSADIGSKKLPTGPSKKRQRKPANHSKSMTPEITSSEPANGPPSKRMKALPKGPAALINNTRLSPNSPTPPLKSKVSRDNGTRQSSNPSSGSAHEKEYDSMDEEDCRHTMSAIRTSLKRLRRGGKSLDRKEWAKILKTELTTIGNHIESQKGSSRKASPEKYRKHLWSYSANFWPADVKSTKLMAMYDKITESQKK

SMILES	Percent Effect
CCCS(=O)(=O)c1ncc(CN2CCC(CO)CC2)n1CC1CCCO1 (stereo not drawn)	5.71%
CS(=O)(=O)NC1CCN(C(=O)NCCc2ccccc2F)CC1	-11.2%
Cn1ccc(CN2CCC(CCc3ccc(O)cc3)CC2)cc1=O	-10.1%
Cc1cc(N2CCN(CCO)CC2)nc(-c2ccncc2)n1	-4.96%
COc1c(CNC2CCN(C(C)(C)C)CC2)c(C(C)C)nn1C	-1.24%
O=C1[C@@H]2CCN(Cc3ccncc3)C[C@@H]2OCCN1c1ccccc1	-5.17%
CC(C)c1cc(NC(=O)c2ccc(NC3CC3)nc2)[nH]n1	-8.09%
CN(C)C(=O)N1C[C@@H]2CC[C@H](C1)N(Cc1ccc3nsnc3c1)C2	-0.102%
Cc1csc(N2CCCN(Cc3noc(C)n3)CC2)n1	-16%
CC(C)c1nccn1C1CCCN(C(=O)c2ccc3c(c2)OCO3)C1 (stereo not drawn)	-9.35%
Cc1nc(C)n(C2CCCN(C(=O)c3cc(C(N)=O)cs3)C2)n1 (stereo not drawn)	-31.4%
CCN1CC(C(=O)NCc2ccccc2-n2cccn2)CC1=O (stereo not drawn)	-8.96%
Cc1cnn(C2CN(CC(O)c3ccc(F)cc3)C2)c1 (stereo not drawn)	105%
CC(C)CN1CCN(Cc2nc3ccccc3[nH]2)[C@H]2CS(=O)(=O)C[C@H]21	-6.24%
OCCC1CN(C2CCC2)CCN1C1CCCC1 (stereo not drawn)	3.1%
Cc1cc(C)c2nc(CN3CC[C@@H](O)C3)cc(O)c2c1	-5.98%
c1ccc(CN2CCN(Cc3cscn3)CC2)cc1	-19.7%

SMILES	Percent Effect
O=C(CSc1nncs1)N1CCN(Cc2ccc(Cl)s2)CC1	-13.2%
CC1CN(C(=O)CN(Cc2ccco2)C2CC2)CCO1 (stereo not drawn)	-8.2%
C=Cc1ccc(C(=O)N2CCCC(Nc3ccc(OC)cc3)C2)cc1 (stereo not drawn)	-8.46%
COCc1ncn2c1CN(C(=O)C1CC=CC1)CC2	0.611%
c1ccc(Cn2ccnc2CN2CCOC(Cn3cccn3)C2)cc1 (stereo not drawn)	-16.1%
CC(C)c1csc(C2CCCN(C(=O)c3ccc(=O)n(C)n3)C2)n1 (stereo not drawn)	-5.6%
Cc1csc(C2CCCCN2C(=O)CN(C)C2CC2)n1 (stereo not drawn)	9.83%
CC(C)NC(=O)N1CCN(CC2CC2)CC2(CC(=O)N(C)C2)C1 (stereo not drawn)	16.8%
Cc1ccc(C(=O)N2CC[C@@H]3[C@H]2CCC(=O)N3c2ccccc2)o1	1.89%
Cn1cc(CN2CCCN(C(=O)c3ccc4c(c3)COC4)CC2)cn1	-0.916%
O=C(c1cncc(N2CCC3(CCNCC3)CC2)n1)N1CCCC1	-13.4%
Cn1ncc2c(=O)[nH]c(CN3CCC(Cc4ccccc4)CC3)nc21	-10.4%
O=C(NCc1cnc2n1CCN(Cc1ccsc1)CC2)C1CCC1	-4.47%
CC(=O)c1cn(CCC(=O)N[C@H](C(=O)O)C(C)C)c2ccccc12	-3.85%
Cc1nn(C)c(C)c1C1CCCN1C(=O)CCCn1cccn1 (stereo not drawn)	1.61%
COc1nc2c(cc1C(=O)N1C[C@H](N)C[C@H]1C(=O)NC(C)C)CCC2	-4.1%
OC1CCN(Cc2c(C3CCCNC3)[nH]c3ncccc23)CC1 (stereo not drawn)	-6.12%
